Source: PubChem (National Center for Advancing Translational Sciences (NCATS))
MCF10A rerep = DNA re-replication induction in MCF 10a cells. MCF 10A DNA re-replication, Hoechst nuclear intensity, 48 h. Potency, µM (series often up to 46.1 µM), actives largely listed as activators. 2.9% of 350,000 active. AID 624296; note: nearly all actives have a fitted effect of over 50% in size
IL-1B inflam inh = inhibitors of inflammasome signaling (IL-1 beta secretion) | THP-1 LPS/ATP IL-1B secretion, AlphaLISA, 16 h; hits give low values | activity change, % at 57.5 µM | 4.7% of 360,000 active; in the data active = activity change below about -50%; inconclusive = mostly about -30% to -49%
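THP-1 cells pretreated 1 hr with compounds (up to 57.5 uM final), then stimulated with LPS (250 ng/mL final) plus ATP (1.25 mM final); secreted IL-1B measured by AlphaLISA after 16 hr, decreased signal indicating inhibition.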
DT40 TDP1 CPT = growth inhibition of DT40 Tdp1-/-;hTDP1 cells with camptothecin (screen for TDP1 inhibitors). chicken DT40 Tdp1-/-;hTDP1 cells + 20 nM CPT, ATP luminescence, 48 h. Potency, µM (series often up to 46.2 µM), actives largely listed as inhibitors. 12% of 420,000 active; note: nearly all actives have a fitted effect of over 55% in size
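Cell growth measured by CellTiter-Glo luminescence after a minimum 48 h, 37 C compound exposure with 20 nM CPT in Tdp1-knockout DT40 cells stably expressing hTDP1, seeded 400/well; qHTS titration format.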
Chronic BCR inh = chronic active BCR signaling inhibition | 0.05% of 340,000 active | AID 493014 | Potency, µM (series often up to 46.1 µM), actives largely listed as inhibitors | ABC-DLBCL IkBa-CBG/CBR reporter, luminescence ratio, 4 h; active = well fitted inhibition curve with a large enough effect in the signal ratio, with a control signal flat, not every such curve was filed as active; inconclusive = small, poorly fitted or top-dose-only effect, or effect the other way, or a change in a side signal; the % refers to the signal ratio
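TMD8 human ABC-DLBCL cells with doxycycline-inducible IκBα–green luciferase fusion and unfused red luciferase, in 0.5% FBS medium; compounds up to 46 uM, 4 h at 37C. Green/red luminescence ratio, filter-overlap corrected, fitted to concentration-response curves.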
SW480 rerep = induces DNA re-replication in SW480 colon adenocarcinoma cells | SW480 DNA re-replication, Hoechst DNA content imaging, 48 h | Potency, µM (top dose mostly 46.1 µM), usual class: activators | 1.8% of 340,000 active; note: nearly all actives have a fitted effect of over 55% in size
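Image-based DNA-content assay: after two days of treatment, nuclei were labelled with the DNA dye Hoechst and imaged, and hits were compounds raising the count of nuclei showing high fluorescence intensity.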
DT40 TDP1 no CPT = qHTS for Inhibitors of human tyrosyl-DNA phosphodiesterase 1 (TDP1): qHTS in cells in absence of CPT. DT40 Tdp1-/- hTDP1 cells, no CPT, ATP luminescence, 48 h. Potency, µM (highest dose often 46.2 µM), hits mostly inhibitors. 15% of 420,000 active; note: nearly all actives have a fitted effect of over 55% in size
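Chicken DT40 Tdp1-/- cells complemented with human TDP1, screened without camptothecin (DMSO vehicle only), 400 cells/well. Compounds pin-transferred, cells incubated at 37 °C for at least 48 hr. Growth read as ATP-dependent luminescence (CellTiter-Glo, 30 min at RT).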
Numbers stand for hits; – = inactive; ? = inconclusive; · = not tested or not shown. Only some compounds are listed: those with a hit (about 19% of all), similar ones and a draw of the others. Unless noted, calls come from the whole dose curve; as a rule, active = well fitted curve in the direction sought with a large enough effect; inconclusive = small, poorly fitted or top-dose-only effect, or another doubt; inactive = no such curve, though single readings can be large; an effect the other way counts as inactive or inconclusive.

SMILES	MCF10A rerep	IL-1B inflam inh	DT40 TDP1 CPT	Chronic BCR inh	SW480 rerep	DT40 TDP1 no CPT
OC[C@@H]1CN(Cc2cccc(C(F)(F)F)c2)C[C@H](n2cnc3c(NCc4ccc(F)cc4)ncnc32)O1	·	–	18µM	·	·	9.2µM
CCOC(=O)C1(CCCc2ccccc2)CCN(C(=O)Cn2nc(C)nc2C)CC1	–	–	23µM	–	–	?
COc1ccc(CNC(=O)c2cc(S(=O)(=O)N3CCCCC3)ccc2N2CCOCC2)cc1OC	–	–	?	·	–	9.2µM
Cc1ccc(S(=O)(=O)CC(=O)Nc2sc3c(c2C#N)CCCCC3)cc1	·	·	–	–	·	–
COc1ccc(NCC(=O)NN=C2CCS(=O)(=O)c3ccc(F)cc32)cc1	–	–	?	?	?	–
Cc1sc2ncn(CC(=O)N3CCN(c4cccc(Cl)c4)CC3)c(=O)c2c1S(=O)(=O)N1CCC(C)CC1	·	·	?	·	·	23µM
COc1cccc(N2C(=O)N(Cc3ccc(C#N)cc3)c3ccccc3S2(=O)=O)c1	·	·	–	–	·	–
Cc1cc(=O)n(CC(=O)Nc2ccc(Cl)c(Cl)c2)c(-n2nc(C)cc2C)n1	·	·	?	?	·	16µM
C[C@@]12C(=O)Nc3cc(F)c(F)cc3C(=O)N1[C@H]1c3cc(Cl)ccc3OC[C@@H]1[C@@H]2c1ccccc1	–	–	?	?	?	?
Cc1csc(NC(=O)CCCSc2nc3ccccc3s2)n1	18.4µM	–	?	?	–	?
COc1cc(-c2nnc(SCc3c(F)cccc3Cl)o2)cc(OC)c1OC	?	-57.9	?	?	–	25.9µM
C/C=C\C=C\C(=O)N1CC2(CC(c3cccc(NC(=O)CC(c4ccccc4)c4ccccc4)c3)=NO2)C[C@H]1C(N)=O (some centres undefined)	?	–	?	–	–	18µM
CC(C)(C)NC(=O)CCN(/N=C/c1ccccc1O)C1=NS(=O)(=O)c2ccccc21	–	–	20.6µM	–	–	14.6µM
Cc1cc(C)c(C)c(S(=O)(=O)N2CCN(C(=O)c3ccccc3OCc3c(C)noc3C)CC2)c1C	–	–	?	–	–	18.4µM
Cc1cc2c(cc1S(=O)(=O)C(C)CC(=O)NC1CCC(C)CC1)OCC(=O)N2 (centres undefined)	·	·	–	·	·	–
O=C(Cc1coc2cc3c(cc12)CCC3)NC1CCCCCCC1	–	–	?	–	–	0.021µM
Cc1ccc(Cl)cc1N1CCN(C(=O)Cc2ccc(-n3c(=O)[nH]c4ccsc4c3=O)cc2)CC1	?	–	?	–	–	?
O=C(c1ccco1)N1N=C(c2ccccc2O)CC1c1cccs1 (centres undefined)	·	–	–	·	·	?
COc1cccc(C(NC(C)=O)c2nc(-c3csc4ccccc34)cs2)c1 (centres undefined)	·	–	?	·	·	?
COc1ccc(-c2nc3sc(CCNS(=O)(=O)c4c(C)cc(C)cc4C)c(C)n3n2)cc1	·	·	?	–	·	?
COc1ccc(OCC(=O)Nc2cc(OC)cc(OC)c2)cc1	–	–	–	?	?	–
COc1ccc(OC)c(NC(=O)c2cccc(NC(=O)c3ccco3)c2)c1	·	–	?	·	·	?
COc1ccc(Oc2c(Cl)cnn(-c3ccc(C)cc3)c2=O)cc1	?	-114	?	?	?	26µM
Cc1ccccc1OCC(=O)Nc1cccc(N(C)S(C)(=O)=O)c1	–	–	–	?	–	–
O=C(CCS(=O)(=O)c1ccc(F)cc1)Nc1nc(-c2ccncc2)cs1	18µM	?	13µM	–	?	9.2µM
SMILES	MCF10A rerep	IL-1B inflam inh	DT40 TDP1 CPT	Chronic BCR inh	SW480 rerep	DT40 TDP1 no CPT
CC(=O)/C(=N\Nc1cccc(Cl)c1)Sc1cccc2cccnc12	–	–	–	–	–	–
O=C(CSC1=Nc2ccccc2N=C(c2ccc(F)cc2)C1)NCc1ccccc1	·	·	?	·	·	18µM
CCc1ccccc1N(c1nc(-c2ccc(OC)c(OC)c2)no1)c1nc(-c2ccc(OC)c(OC)c2)no1	·	·	–	·	·	–
NCCCC[C@H]1CN=C(N)N1CCc1cccc2ccccc12	–	–	–	·	–	–
Cc1cnc(NC(=O)c2cccc(S(=O)(=O)N3CCOCC3)c2)s1	–	–	–	?	–	–
COC(=O)C[C@@H]1OC[C@H](Cc2ccccc2)N1S(=O)(=O)c1ccc(C)cc1	·	–	?	·	·	?
CCNc1nc(NC(C)(C)C)nc(N(CC)n2cnnc2)n1	–	–	–	–	–	–
CC(C)(C)C(=O)Nc1cc(C(F)(F)F)ccc1-n1ccnc1	–	–	–	–	–	–
CC1(C(=O)N/N=C/c2c(F)c(F)c(F)c(F)c2F)CC1(Cl)Cl (centres undefined)	?	-100	–	·	?	?
CCc1cccc(NC(=O)CCn2nc(C)cc2C)c1	·	·	–	·	·	–
CC(CNC(=O)c1cc(COc2ccc3ncccc3c2)on1)c1ccccc1 (centres undefined)	?	–	16µM	?	–	12µM
[O-]/[N+](=C\c1ccncc1)c1ccccc1	–	–	21µM	–	–	?
COc1ccccc1NC(=O)COC(=O)CC(C)(C)CC1=NS(=O)(=O)c2ccccc2N1	–	–	23µM	–	–	?
Cc1cc(C)c(NC(=O)CNC(=O)CN(C)Cc2ccc(Br)s2)c(C)c1	–	–	?	–	–	?
CCOc1ccccc1NC(=O)CCS(=O)(=O)c1ccc2c(c1)CC(C)N2C(C)=O (centres undefined)	–	–	–	–	–	–
NC(=O)N/N=C/c1c(Sc2nnnn2-c2ccccc2)nc2ccccn2c1=O	14.6µM	-67.9	2.91µM	–	7.31µM	2.59µM
COCc1cc(C)n(CC(=O)Nc2ccccc2C(=O)OC)c(=O)c1C#N	–	–	–	–	–	–
CCCCN1CC(=O)N2[C@H](c3ccc(OC)cc3)[C@@H]3C(=O)N(CC)C(=O)[C@@H]3[C@]2(Cc2ccccc2)C1=O	–	–	–	–	–	–
Cn1c(=O)n(C)c2cc([N+](=O)[O-])c(N3CCN(C(=O)c4ccccc4Br)CC3)cc21	–	?	?	–	–	20.6µM
Cc1cc(C)cc(N(CCC(=O)Nc2nnc(C)s2)S(=O)(=O)c2ccc(Cl)cc2)c1	?	–	?	–	–	23µM
COc1ccc(Nc2nc(N3CCN(S(=O)(=O)N(C)C)CC3)nc3ccccc23)cc1	?	–	11.6µM	?	–	8.2µM
